{
  "source": "PubChem BioAssay (NCATS)",
  "key": {"[1]": {"test": "Quantitative High-Throughput drug screen in 47 multiple myeloma cell lines against the NCATS MIPE library collection: PE2_PLB cell viability assay (AID 1919869); further: potency means the concentration at half of the fitted maximal effect; on all read-outs here: nearly all actives have a fitted effect of over 35% in size", "procedure,_shortened": "(§1)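 ATP-based luminescence (CellTiter-Glo, 5 min RT incubation) quantified surviving cells following two days' treatment with MIPE 4.0 agents at 37 °C, 5% CO2.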"}, "[2]": {"test": "Quantitative High-Throughput drug screen in 47 multiple myeloma cell lines against the NCATS MIPE library collection: PCM6_Riken cell viability assay (AID 1919870)", "procedure,_shortened": "as §1"}, "[3]": {"test": "Quantitative High-Throughput drug screen in 47 multiple myeloma cell lines against the NCATS MIPE library collection: RPMI8226_ATCC cell viability assay (AID 1919871)", "procedure,_shortened": "as §1"}, "[4]": {"test": "Quantitative High-Throughput drug screen in 47 multiple myeloma cell lines against the NCATS MIPE library collection: OPM2_DSMZ cell viability assay (AID 1919872)", "procedure,_shortened": "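Luminescent ATP measurement with CellTiter-Glo gives viability, scaled between DMSO-only wells (100%) and media-only wells (0%). Cells, 500 per well, faced library compounds for 48 hours at 37C.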"}, "[5]": {"test": "Quantitative High-Throughput drug screen in 47 multiple myeloma cell lines against the NCATS MIPE library collection: KMS28BM_JCRB cell viability assay (AID 1919874)", "procedure,_shortened": "as §1"}, "[6]": {"test": "qHTS drug screen for cell cycle checkpoint inhibitors in PARPi-resistant BRCA-mutant ovarian cancer cell lines. (AID 1963452; calls by dose curve)", "conditions": "PEO1/OlaR viability, CellTiter-Glo luminescence, 96 h; for Z-AUC: stronger effect = lower value", "procedure,_shortened": "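PEO1, PEO4 and PEO1/OlaR ovarian cancer cells, 600 per well, exposed 96 h at 37C to a dilution series. Viability read by CellTiter-Glo luminescence, normalized to DMSO and empty wells; activity summarized as Z-AUC.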"}, "[7]": {"test": "Quantitative High-Throughput drug screen in 47 multiple myeloma cell lines against the NCATS MIPE library collection: KMS11_JCRBsus cell viability assay (AID 1919873)", "procedure,_shortened": "as §1"}, "[8]": {"test": "qHTS for identification of novel therapeutic agents for treatment of microphthalmiaassociated transcription factor (MiT) renal cell carcinoma (RCC) (AID 1963991; calls by dose curve)", "conditions": "CellTiter-Glo, 48 h; for z-score: stronger effect = lower value", "procedure,_shortened": "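UOK109/UOK124/UOK145 (TFE3 fusions, three partners); 500 cells/well; MIPE v4.0, 1912 cpds, 11 conc.; 48 h, 37 C; CellTiter-Glo, 15 min RT; lum. Norm.: DMSO 100%, empty 0%.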"}, "[9]": {"test": "qHTS profiling for inhibitors of Plasmodium falciparum proliferation (AID 504749)", "conditions": "P. falciparum in erythrocytes, SYBR Green DNA, 72 h", "procedure,_shortened": "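In a 72 h erythrocytic culture (37 C, humidified, 5% CO2) at 2.5% hematocrit and 0.3% starting parasitemia, compounds were tested; SYBR Green I in detergent lysis buffer stained parasite DNA overnight.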"}, "[10]": {"conditions": "measured here: PEO1 parental Z-AUC"}, "[11]": {"conditions": "TFE3-RCC UOK109 viability, measured here: UOK109 Z-AUC"}, "[12]": {"conditions": "TFE3-RCC viability, measured here: UOK124 Z-AUC"}, "[13]": {"conditions": "TFE3-RCC viability, measured here: UOK145 Z-AUC"}},
  "note": "Results filed as inconclusive are left out. The source made the active and inactive calls. Unless noted, the call rests on the fitted dose curve; in most records, active means well fitted curve in the direction sought with a large enough effect; inconclusive means small, poorly fitted or top-dose-only effect, or another doubt; inactive means no such curve, though single readings can be large; an effect the other way counts as inactive or inconclusive. Wherever Potency is given: potency means the concentration at half of the fitted maximal effect.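 Wherever activity, negative = inhibition is given: 0% = DMSO vehicle and full inhibition = artemisinin control; nearly all actives have a fitted effect of over 60% in size.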",
  "data": [
    {"smiles": "Fc1ccc(Cl)cc1-c1nc(Nc2ccncc2)c2nccnc2n1", "values": [
      {"measurement": "Potency", "setting": "[1]", "value": "7.43 µM (active)"},
      {"measurement": "Potency", "setting": "[2]", "value": "5.9 µM (active)"},
      {"measurement": "Potency", "setting": "[3]", "value": "inactive"},
      {"measurement": "Potency", "setting": "[4]", "value": "inactive"},
      {"measurement": "Potency", "setting": "[5]", "value": "inactive"},
      {"measurement": "Z-AUC", "setting": "[6]", "value": "0.985 (inactive)"},
      {"measurement": "Z-AUC", "setting": "[6]; [10]", "value": 1.18},
      {"measurement": "Z-AUC", "setting": "[6]; measured here: PEO4 Z-AUC", "value": 1.09}
    ]},
    {"smiles": "COc1cc2nccc(Oc3ccc(NC(=O)NC4CC4)c(Cl)c3)c2cc1C(N)=O", "values": [
      {"measurement": "Potency", "setting": "[1]", "value": "18.7 µM (active)"},
      {"measurement": "Potency", "setting": "[2]", "value": "16.6 µM (active)"},
      {"measurement": "Potency", "setting": "[3]", "value": "20.9 µM (active)"},
      {"measurement": "Potency", "setting": "[4]", "value": "13.2 µM (active)"},
      {"measurement": "Potency", "setting": "[7]", "value": "20.9 µM (active)"},
      {"measurement": "Potency", "setting": "[5]", "value": "16.6 µM (active)"},
      {"measurement": "Z-AUC", "setting": "[6]", "value": "-1.2 (inactive)"},
      {"measurement": "Z-AUC", "setting": "[6]; [10]", "value": 0.621},
      {"measurement": "Z-AUC", "setting": "[6]; measured here: PEO4 Z-AUC", "value": 0.0753}
    ]},
    {"smiles": "C[C@]12CC[C@H](O)CC1=CC[C@@H]1[C@H]2CC[C@]2(C)C(c3cccnc3)=CC[C@H]12", "values": [
      {"measurement": "Potency", "setting": "[1]", "value": "inactive"},
      {"measurement": "Potency", "setting": "[2]", "value": "inactive"},
      {"measurement": "Potency", "setting": "[3]", "value": "inactive"},
      {"measurement": "Potency", "setting": "[4]", "value": "inactive"},
      {"measurement": "Potency", "setting": "[5]", "value": "inactive"}
    ]},
    {"smiles": "COc1ccc(CC2=NN3C([C@@H](CCc4ccccc4)[C@@H](C)O)=NC(C)C3C(=O)N2)cc1OC", "note": "(some centres not stated)", "values": [
      {"measurement": "Potency", "setting": "[1]", "value": "inactive"},
      {"measurement": "Potency", "setting": "[2]", "value": "inactive"},
      {"measurement": "Potency", "setting": "[3]", "value": "inactive"},
      {"measurement": "Potency", "setting": "[4]", "value": "inactive"},
      {"measurement": "Potency", "setting": "[7]", "value": "inactive"},
      {"measurement": "Potency", "setting": "[5]", "value": "inactive"}
    ]},
    {"smiles": "Cn1cnc2c(F)c(Nc3ccc(Br)cc3Cl)c(C(=O)NOCCO)cc21", "values": [
      {"measurement": "Potency", "setting": "[1]", "value": "0.235 µM (active)"},
      {"measurement": "Potency", "setting": "[2]", "value": "0.166 µM (active)"},
      {"measurement": "Potency", "setting": "[3]", "value": "0.935 µM (active)"},
      {"measurement": "Potency", "setting": "[7]", "value": "inactive"},
      {"measurement": "Z-AUC", "setting": "[6]", "value": "0.189 (inactive)"},
      {"measurement": "Z-AUC", "setting": "[6]; [10]", "value": 0.0472},
      {"measurement": "Z-AUC", "setting": "[6]; measured here: PEO4 Z-AUC", "value": -0.246}
    ]},
    {"smiles": "O=c1[nH]cnc2[nH]ncc12", "values": [
      {"measurement": "Potency", "setting": "[1]", "value": "18.7 µM (active)"},
      {"measurement": "Potency", "setting": "[2]", "value": "inactive"},
      {"measurement": "Potency", "setting": "[3]", "value": "inactive"},
      {"measurement": "Potency", "setting": "[7]", "value": "inactive"},
      {"measurement": "Z-AUC", "setting": "[6]", "value": "-0.687 (inactive)"},
      {"measurement": "Z-AUC", "setting": "[6]; [10]", "value": -0.667},
      {"measurement": "Z-AUC", "setting": "[6]; measured here: PEO4 Z-AUC", "value": -0.722},
      {"measurement": "z-score", "setting": "[8]; [11]", "value": 0.431},
      {"measurement": "z-score", "setting": "[8]; [12]", "value": 0.33},
      {"measurement": "z-score", "setting": "[8]; [13]", "value": 0.0964},
      {"measurement": "activity, negative = inhibition", "setting": "[9]; at 28.7 µM (top of the series), parasite line A", "value": "-0.162% (inactive)"},
      {"measurement": "activity, negative = inhibition", "setting": "[9]; at 28.7 µM (top of the series), parasite line B", "value": "2.37% (inactive)"}
    ]},
    {"smiles": "CCN(CC)CCCC(C)Nc1ccnc2cc(Cl)ccc12", "note": "(configuration not stated)", "values": [
      {"measurement": "Potency", "setting": "[1]", "value": "inactive"},
      {"measurement": "Potency", "setting": "[2]", "value": "10.5 µM (active)"},
      {"measurement": "Potency", "setting": "[3]", "value": "inactive"},
      {"measurement": "Potency", "setting": "[4]", "value": "inactive"}
    ]},
    {"smiles": "Cc1c(CN2CCN(C(=O)C(C)C)CC2)sc2c(N3CCOCC3)nc(-c3cnc(N)nc3)nc12", "values": [
      {"measurement": "Potency", "setting": "[1]", "value": "0.0662 µM (active)"},
      {"measurement": "Potency", "setting": "[2]", "value": "0.235 µM (active)"},
      {"measurement": "Potency", "setting": "[3]", "value": "0.0296 µM (active)"},
      {"measurement": "Potency", "setting": "[4]", "value": "0.118 µM (active)"},
      {"measurement": "Potency", "setting": "[5]", "value": "0.0372 µM (active)"},
      {"measurement": "Potency", "setting": "[8]; TFE3-RCC UOK109 viability, active = Z-AUC below -0.8 in all three lines", "value": "0.118 µM (active)"},
      {"measurement": "z-score", "setting": "[8]; [11]", "value": -1.83},
      {"measurement": "z-score", "setting": "[8]; [12]", "value": -1.54},
      {"measurement": "z-score", "setting": "[8]; [13]", "value": -2.67}
    ]},
    {"smiles": "Cc1cc(Nc2nc(N[C@@H](C)c3ncc(F)cn3)ncc2Cl)n[nH]1", "values": [
      {"measurement": "Potency", "setting": "[1]", "value": "10.5 µM (active)"},
      {"measurement": "Potency", "setting": "[2]", "value": "6.62 µM (active)"},
      {"measurement": "Potency", "setting": "[3]", "value": "11.8 µM (active)"},
      {"measurement": "Potency", "setting": "[6]", "value": "12.3 µM (active)"},
      {"measurement": "Z-AUC", "setting": "[6]; [10]", "value": -1.18},
      {"measurement": "Z-AUC", "setting": "[6]; measured here: PEO4 Z-AUC", "value": -1.3}
    ]},
    {"smiles": "CCCCNc1cc(C(=O)O)cc(S(N)(=O)=O)c1Oc1ccccc1", "values": [
      {"measurement": "Potency", "setting": "[1]", "value": "inactive"},
      {"measurement": "Potency", "setting": "[2]", "value": "inactive"},
      {"measurement": "Potency", "setting": "[3]", "value": "inactive"},
      {"measurement": "Potency", "setting": "[4]", "value": "inactive"},
      {"measurement": "Z-AUC", "setting": "[6]", "value": "-0.665 (inactive)"},
      {"measurement": "Z-AUC", "setting": "[6]; [10]", "value": 0.995},
      {"measurement": "Z-AUC", "setting": "[6]; measured here: PEO4 Z-AUC", "value": 0.519},
      {"measurement": "z-score", "setting": "[8]; [11]", "value": 0.772},
      {"measurement": "z-score", "setting": "[8]; [12]", "value": 0.679},
      {"measurement": "z-score", "setting": "[8]; [13]", "value": -1.8},
      {"measurement": "activity, negative = inhibition", "setting": "[9]; at 12.8 µM (top of the series), parasite line A", "value": "-5.15% (inactive)"},
      {"measurement": "activity, negative = inhibition", "setting": "[9]; at 12.8 µM (top of the series), parasite line B", "value": "8.34% (inactive)"}
    ]},
    {"smiles": "COc1ccc(CCN2CCN(CCCc3ccccc3)CC2)cc1OC", "values": [
      {"measurement": "Potency", "setting": "[1]", "value": "inactive"},
      {"measurement": "Potency", "setting": "[2]", "value": "inactive"},
      {"measurement": "Potency", "setting": "[3]", "value": "inactive"},
      {"measurement": "Potency", "setting": "[5]", "value": "2.09 µM (active)"}
    ]}
  ]
}
